Active and inactive are the calls of the source.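 Rule for the calls: active = peak TRPC6 channel inhibition above 30% at some tested dose, with a fitted dose response curve; inactive = no inhibition at any dose or no curve fitted.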

For the assay, the target named is Short transient receptor potential channel 6 (Mus musculus) (UniProt Q61143). Put plainly: TRPC6 inhibition potency of TRPC4 inhibitor analogs, dose response, selectivity assay for selective TRPC4 inhibitor project, HEK293 cells, membrane potential dye, quadruplicate (AID 652195). The following applies: FDSS; series mostly up to 20 µM.
Sequence of Short transient receptor potential channel 6 (Mus musculus) (Q61143 whole entry, looked up): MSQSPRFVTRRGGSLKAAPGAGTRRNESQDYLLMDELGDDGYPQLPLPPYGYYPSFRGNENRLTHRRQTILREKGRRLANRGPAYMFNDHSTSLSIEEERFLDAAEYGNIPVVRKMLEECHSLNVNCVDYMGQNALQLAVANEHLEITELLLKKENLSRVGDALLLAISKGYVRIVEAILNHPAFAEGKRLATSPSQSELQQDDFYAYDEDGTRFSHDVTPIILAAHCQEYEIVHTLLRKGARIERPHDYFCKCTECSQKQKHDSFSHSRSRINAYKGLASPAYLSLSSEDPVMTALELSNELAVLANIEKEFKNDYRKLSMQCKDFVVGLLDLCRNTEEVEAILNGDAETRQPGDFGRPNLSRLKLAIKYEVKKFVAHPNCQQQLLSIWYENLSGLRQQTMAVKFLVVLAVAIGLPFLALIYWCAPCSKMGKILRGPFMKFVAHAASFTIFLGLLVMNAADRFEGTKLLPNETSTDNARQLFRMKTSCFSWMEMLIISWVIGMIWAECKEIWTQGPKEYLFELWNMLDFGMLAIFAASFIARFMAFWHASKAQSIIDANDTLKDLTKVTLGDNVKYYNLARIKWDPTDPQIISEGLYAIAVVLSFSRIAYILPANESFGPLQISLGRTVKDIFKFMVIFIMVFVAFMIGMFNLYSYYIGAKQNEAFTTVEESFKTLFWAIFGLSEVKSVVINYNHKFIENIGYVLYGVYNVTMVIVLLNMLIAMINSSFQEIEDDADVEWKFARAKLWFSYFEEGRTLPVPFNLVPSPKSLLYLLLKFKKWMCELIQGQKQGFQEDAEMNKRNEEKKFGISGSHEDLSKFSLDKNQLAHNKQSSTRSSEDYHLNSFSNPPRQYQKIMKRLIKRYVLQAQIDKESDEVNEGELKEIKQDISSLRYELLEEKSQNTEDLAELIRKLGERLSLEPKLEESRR
Take `Cc1cc(N2CCCC(F)C2)nc2ccccc12` (centres undefined): the result was inactive.

As for `FC1CCCN(c2ccc3ccccc3n2)C1` (centres undefined), the call was inactive.

As for `Cc1cc(-n2ccnc2)nc2ccccc12`, the molecule was classed as inactive.

Regarding `FC1CCN(c2ccc3ccccc3n2)CC1`, the outcome was inactive.

For `OC1CCN(c2ccc3ccccc3n2)CC1`, the call was inactive.

Take `Cc1cc(N2CCC(O)C2)nc2ccccc12` (centres undefined): the outcome was inactive.

As for `Cc1cc(N2CCC(O)CC2)nc2ccccc12`, the call was inactive.

As for `O=C1CCN(c2ccc3ccccc3n2)CC1`, the outcome was inactive.

As to `FC1(F)CCN(c2ccc3ccccc3n2)CC1`, the molecule was classed as inactive.

Turning to `C[C@H]1CCCN1c1ccc2ccccc2n1`, the result was inactive.

As to `Cc1cc(N(C)C)nc2ccccc12`, the outcome was inactive.

On to `Cc1cc(-n2cccn2)nc2ccccc12`, for which the result was inactive.

Take `Cc1cc(N2CCC(F)(F)CC2)nc2ccccc12`: the molecule was called inactive.

`OC1CCN(c2ccc3ccccc3n2)C1` (centres undefined): the molecule was classed as inactive.

For `OC1CCCN(c2ccc3ccccc3n2)C1` (centres undefined), the call was inactive.

Take `Cc1cc(-n2cccc2)nc2ccccc12`: the molecule was classed as inactive.

For the molecule `c1ccc2nc(N3CCCC3)ccc2c1`, the molecule was classed as inactive.

As for `Cc1cc(N2CCC(=O)CC2)nc2ccccc12`, the call was inactive.

Take `Cc1cc(N2CCC(F)CC2)nc2ccccc12`: the result was inactive.

The values are drawn from PubChem BioAssay AID652195 (Johns Hopkins Ion Channel Center, 2013).
